The results in this text go back to PubChem BioAssay.

Structures are written as SMILES. Activity calls are given as the source filed them.

Assay [1] in a line: compounds binding Alexa647 anti-His antibody – biochemical, small-molecule microarray, 635 nm fluorescence, artefact control for SMM control protein annotation, primary screen (AID 1128).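 Further: score merges feature fluorescence with signal-to-noise for each printed compound spot.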 As to conditions: higher = more signal.
Assay [2] relates to Human papillomavirus type 1a E7 protein (residues 1-88). In words: HPV1a E7 small-molecule binders, primary screen, biochemical, small-molecule microarray, residues 1-88, 635 nm (AID 1129). The settings on record: small-molecule microarray binding, fluorescence 635 nm; higher = more signal.
The target of assay [3] is Focal adhesion kinase 1 (Homo sapiens) (UniProt Q05397). Nature of the assay: PTK2 protein binding on printed compound slides – biochemical, small-molecule microarray, 635/667 nm fluorescence, BSA, DTT, primary screen (AID 1130).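 Further: composite of spot emission at 667 nm and signal to noise over triplicate slides.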 The settings on record: 635 nm fluorescence, higher = more signal.
In assay [4] the test system is Fibrinogen (Alexa647-labelled). In words: Alexa647-fibrinogen binding to printed small molecules – biochemical, small-molecule microarray, 635/667 nm fluorescence, artefact control for SMM control-protein annotation, profiling panel (AID 1131).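 Further: z-score merges 667 nm fluorescence with per-spot signal-to-noise over triplicate slides.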 The settings on record: fibrinogen-A647 binding fluorescence, higher = more signal.
The target in assay [5] is Follistatin (Homo sapiens) (UniProt P19883). Nature of the assay: FST protein binding to printed compounds – biochemical, small-molecule microarray, 635/667 nm fluorescence, primary screen (AID 1132). The settings on record: 635 nm fluorescence, higher = more signal.
The target of assay [6] is Fibroblast growth factor 2 (Homo sapiens) (UniProt P09038). In words: basic fibroblast growth factor binding to printed compounds – biochemical, small-molecule microarray, 635/667 nm fluorescence, primary screen (AID 1133). As to conditions: FGF2, fluorescence 635/667, higher = more signal.
Assay [7] is described as follows: JC-1 mitochondrial potential readout, lung cancer cells – cell-based, A549, JC-1 fluorescence, basal, 24 h, 100 nL, profiling panel (AID 1138).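 Further: A549 lung adenocarcinoma cells under basal conditions with no added stimulus; test concentration not given here.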 As to conditions: higher = more signal.
The test system of the next assay is Lefty1. In words: Lefty1 protein binding to printed compounds – biochemical, small-molecule microarray, 635/667 nm fluorescence, primary screen (AID 1139). As to conditions: fluorescence 635/667, higher = more signal.
For assay [8], the system named is wheat germ agglutinin (Triticum aestivum), Alexa647-labelled. In words: Alexa647-WGA lectin binding to printed small molecules – biochemical, small-molecule microarray, 635/667 nm fluorescence, artefact control for SMM control-protein annotation, profiling panel (AID 1140).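 Further: score merges 667 nm feature emission with signal to noise over triplicate slides.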 As to conditions: WGA-A647 binding, 635 nm fluorescence, higher = more signal.
The target in assay [9] is Luciferin 4-monooxygenase (Photinus pyralis) (UniProt P08659). In words: inhibition of purified Photinus pyralis luciferase – biochemical, luminescence, purified enzyme, 2006 set, primary screen (AID 1141).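 Further: cell-free assay with purified firefly luciferase at 100 ng per well in PBS; test concentration not given here.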 The settings on record: purified firefly luciferase, SteadyGlo luminescence, 30 min; higher = more signal, called active from +8 up or from −8 down.
Luciferin 4-monooxygenase (Photinus pyralis), sequence (P08659 whole entry, looked up): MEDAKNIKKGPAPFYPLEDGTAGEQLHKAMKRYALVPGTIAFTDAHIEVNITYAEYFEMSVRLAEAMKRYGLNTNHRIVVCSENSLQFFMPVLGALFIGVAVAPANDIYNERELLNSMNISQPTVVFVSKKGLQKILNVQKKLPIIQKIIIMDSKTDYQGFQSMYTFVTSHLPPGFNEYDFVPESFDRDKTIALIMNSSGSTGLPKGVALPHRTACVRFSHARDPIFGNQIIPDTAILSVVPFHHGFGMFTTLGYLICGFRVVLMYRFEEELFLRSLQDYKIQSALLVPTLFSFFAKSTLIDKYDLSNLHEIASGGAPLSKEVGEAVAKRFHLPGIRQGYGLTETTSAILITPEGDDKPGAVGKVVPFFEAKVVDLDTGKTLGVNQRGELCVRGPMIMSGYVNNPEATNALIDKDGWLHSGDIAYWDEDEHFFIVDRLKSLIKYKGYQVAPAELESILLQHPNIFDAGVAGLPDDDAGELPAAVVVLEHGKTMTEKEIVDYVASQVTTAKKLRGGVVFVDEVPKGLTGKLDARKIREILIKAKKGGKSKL

Fibroblast growth factor 2 (Homo sapiens), sequence (P09038 whole entry, looked up): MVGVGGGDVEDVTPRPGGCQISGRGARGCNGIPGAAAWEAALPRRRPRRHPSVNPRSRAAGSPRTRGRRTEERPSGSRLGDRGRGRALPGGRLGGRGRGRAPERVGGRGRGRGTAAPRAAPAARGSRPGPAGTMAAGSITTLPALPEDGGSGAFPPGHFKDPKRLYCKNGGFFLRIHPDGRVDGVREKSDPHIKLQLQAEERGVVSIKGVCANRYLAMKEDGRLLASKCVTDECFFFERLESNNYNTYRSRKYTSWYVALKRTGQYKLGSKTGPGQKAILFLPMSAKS
Focal adhesion kinase 1 (Homo sapiens), sequence (Q05397 whole entry, looked up): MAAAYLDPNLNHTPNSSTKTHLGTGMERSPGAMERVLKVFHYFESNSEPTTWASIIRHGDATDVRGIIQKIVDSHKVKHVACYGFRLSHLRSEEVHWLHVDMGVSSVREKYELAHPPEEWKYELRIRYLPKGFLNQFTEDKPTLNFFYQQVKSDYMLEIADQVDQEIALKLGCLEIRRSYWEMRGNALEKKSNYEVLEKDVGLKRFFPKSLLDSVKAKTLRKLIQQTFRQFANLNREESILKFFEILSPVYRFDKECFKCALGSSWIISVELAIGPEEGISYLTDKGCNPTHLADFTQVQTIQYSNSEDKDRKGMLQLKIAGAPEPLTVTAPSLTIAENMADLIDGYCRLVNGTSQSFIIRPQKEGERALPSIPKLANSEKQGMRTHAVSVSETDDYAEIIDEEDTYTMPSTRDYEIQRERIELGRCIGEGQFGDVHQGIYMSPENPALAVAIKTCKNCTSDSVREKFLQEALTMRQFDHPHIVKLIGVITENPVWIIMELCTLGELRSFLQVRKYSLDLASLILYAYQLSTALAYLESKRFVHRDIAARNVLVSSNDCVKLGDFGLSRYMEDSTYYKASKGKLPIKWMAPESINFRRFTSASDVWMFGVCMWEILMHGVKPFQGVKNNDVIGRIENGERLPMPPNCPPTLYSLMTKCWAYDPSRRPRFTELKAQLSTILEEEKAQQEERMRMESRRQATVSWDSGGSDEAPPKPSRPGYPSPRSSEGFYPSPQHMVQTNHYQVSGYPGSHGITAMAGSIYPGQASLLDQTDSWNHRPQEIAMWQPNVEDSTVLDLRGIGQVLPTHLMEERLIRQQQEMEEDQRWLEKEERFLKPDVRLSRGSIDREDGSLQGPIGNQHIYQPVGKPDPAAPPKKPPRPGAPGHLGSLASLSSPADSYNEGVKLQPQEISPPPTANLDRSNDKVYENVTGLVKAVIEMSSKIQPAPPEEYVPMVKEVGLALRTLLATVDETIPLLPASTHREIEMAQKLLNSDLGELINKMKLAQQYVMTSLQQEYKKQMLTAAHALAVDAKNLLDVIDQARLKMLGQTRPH
Follistatin (Homo sapiens), sequence (P19883 whole entry, looked up): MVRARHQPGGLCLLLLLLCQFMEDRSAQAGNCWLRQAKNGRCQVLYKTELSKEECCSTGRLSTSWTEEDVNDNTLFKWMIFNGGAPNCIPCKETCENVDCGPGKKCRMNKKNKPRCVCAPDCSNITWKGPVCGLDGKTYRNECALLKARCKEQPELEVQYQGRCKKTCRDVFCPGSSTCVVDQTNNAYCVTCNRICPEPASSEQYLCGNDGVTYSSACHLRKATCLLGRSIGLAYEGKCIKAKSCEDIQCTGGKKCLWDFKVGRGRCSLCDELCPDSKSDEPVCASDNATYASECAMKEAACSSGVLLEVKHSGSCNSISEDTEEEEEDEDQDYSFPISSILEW

For `CC(C)N1C(=O)c2ccccc2[C@@H](C(=O)NCCN2CCOCC2)[C@@H]1c1ccc(CO)cc1`, the composite z-score was 1.3 in assay [1]; -0.736 in [2]; -0.378 in [3]; -1.99 in assay [4]; -0.0463 in assay [5]; -1.57 in [6]. Besides, the composite z-score in the assay with Lefty1 was -0.786; in [8] it was -1.23. The z-score in assay [7] is 0.156; in [9] it was 0.128 (inactive).

As for `NC(=O)NCC#Cc1ccc2c(c1)[C@]1(C(=O)N2)[C@H](c2ccccc2OCCO)N2[C@H](c3ccccc3)[C@H](c3ccccc3)OC(=O)[C@H]2[C@@H]1C(=O)NC[C@H](O)c1ccccc1`, the composite z-score in assay [1] was 1.1; in [2], -0.28; in assay [3], 0.183; in assay [4], 0.699; in assay [5] it was 0.109; in [6], -0.751. The composite z-score in the assay with Lefty1 is -0.0823; in assay [8], 0.91. In addition, the z-score was -0.203 in [7] and 0.896 (inactive) in [9].

Take `C=CC[C@@]1(C(=O)NCCCOC)N=C(c2ccc(OCCCO)cc2)O[C@@H]1c1ccccc1`: the composite z-score in assay [1] was 2.85; in assay [2], 1.19; in assay [3], 0.166; in assay [4], -0.273; in [5], 1.3; in [6], 0.594. The composite z-score in the assay with Lefty1 is -0.476; in [8], 0.471. The z-score in assay [7] is 0.565; in [9], -0.589 (inactive).

With `C=CC[C@@H](OC(=O)Nc1ccc(OC)cc1)c1ccc(O)c(F)c1`, the composite z-score is 0.0579 in assay [1]; -0.0596 in assay [2]; 0.676 in assay [3]; -0.699 in [4]; 0.0619 in [5]; -0.448 in [6]. Moreover, the composite z-score in the assay with Lefty1 was -0.201; in assay [8], -0.733. Further, the z-score in assay [7] is -1.71; in [9], -4.17 (inactive).

For the compound `CC1CC/C=C\[C@H]2OC34C=CCN(c5ccc(Cl)cc5)C(=O)[C@H]3N(C(C)CO)C(=O)[C@]4(C)C2C(=O)O1` (stereo not given in full), the composite z-score was -0.984 in assay [1]; -1.5 in assay [2]; -0.177 in assay [3]; -0.173 in assay [4]; -0.954 in assay [5]; -1.06 in [6]. The results for the composite z-score (with Lefty1; in assay [8]) were -0.847 and 0.429, respectively. Also, the z-score in assay [7] was 0.798; in assay [9], -1.14 (inactive).

Take `CC(C)c1ccc(NN2C(C(O)c3ccc(F)cc3)C=CC3C(=O)N(c4ccccc4)C(=O)C32)cc1` (stereo not given): the composite z-score was 0.651 in [1]; 1.24 in [2]; 0.515 in [3]; 0.989 in assay [4]; 1.16 in [5]; -0.15 in [6]. Moreover, the composite z-score was determined as 0.138 in the assay on Lefty1 and 0.886 in [8]. For the same compound, the z-score was -0.559 in [7] and -2.01 (inactive) in [9].

As to `CCOC(=O)C[C@H]1[C@H](OC(=O)c2ccccc2-c2ccccc2)[C@@H](NC(=O)c2ccc3ccccc3n2)c2cc(OCCCO)ccc2N1C(=O)Cc1ccc(OC)cc1`, the composite z-score in [1] was -0.186; in [2], 0.511; in [3], 0.0434; in assay [4], 0.47; in assay [5] it was 0.248; in assay [6], 0.268. For the same compound, the figures for the composite z-score (in the assay with Lefty1; in assay [8]) were 0.577 and 0.509, respectively. Besides, the z-score in [7] is 0.397; in [9], 0.43 (inactive).

Turning to `[N-]=[N+]=NCc1ccccc1[C@@H]1OC(c2ccc(OCCCO)cc2)=N[C@]1(CCS(=O)(=O)c1ccccc1)C(=O)O`, the composite z-score in [1] was 0.843; in assay [2], 0.843; in [3], 0.809; in assay [4], 0.839; in assay [5], 0.0575; in [6], -0.517. Moreover, the composite z-score in the assay on Lefty1 turned out to be 0.381; in assay [8], 1.17. In addition, the z-score in assay [7] was -0.586; in assay [9], -5.21 (inactive).

For the compound `CCOC(=O)C=Cc1cccc(C)c1O`, the composite z-score is 0.0346 in assay [1]; -0.0448 in assay [2]; 0.617 in [3]; 0.252 in [4]; 0.208 in [5]; 0.0326 in assay [6]. For the same compound, the composite z-score is -0.0408 in the assay with Lefty1 and -0.399 in assay [8]. Besides, the z-score in assay [7] is -1.56; in [9] it was -9.24 (active).

On to `COc1ccc([Si](C)(C)[C@@H]2[C@@H](CCO)O[C@]3(C(=O)N(Cc4cccc(NC(=O)[C@H](C)O)c4)c4ccccc43)[C@H]2C)cc1`, for which the composite z-score came to 1.76 in [1]; 1.2 in [2]; 0.642 in assay [3]; 0.694 in [4]; 0.393 in assay [5]; 0.957 in [6]. For the same compound, the composite z-score in the assay on Lefty1 was determined as 0.486; in assay [8], 0.743. Besides, the z-score in assay [7] is -1.52; in [9], -0.355 (inactive).

Take `C=CCC(OC(C)=O)[C@@H]1[C@@H](N(Cc2ccc(-c3cccc(C(F)(F)F)c3)o2)C(=O)Cc2ccc(OC)cc2)c2cc(OCCCO)ccc2N1C(=O)c1ccc(-c2ccccc2)cc1` (stereo not given in full): the composite z-score in assay [1] was -0.0127; in assay [2] it was -0.501; in [3], -0.326; in assay [4] it was -0.771; in assay [5], 0.569; in assay [6] it was 0.119. The composite z-score in the assay with Lefty1 was 0.0533; in [8], -0.402. Besides, the z-score in assay [7] is 0.0544; in [9], 0.244 (inactive).
